Experimental data reported in PubChem BioAssay (EPA / NIEHS).
Activity calls are given as the source filed them. How the source made its calls: active means hit-call score of the fitted dose curve at least 0.9, where 1 is the maximum; inactive means score below 0.9.

Read-out: Nuclear factor NF-kappa-B p105 subunit (Homo sapiens) (UniProt P19838)
Experiment: LTEA_HepaRG_NFKB1: Life Technologies and Expression Analysis (LTEA) Assay for Nuclear Factor Kappa B Subunit 1 (NFKB1) using HepaRG (AID 2283521);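 on outcome: TaqMan qRT-PCR transcript normalised to ACTB GAPDH and POLR2A housekeeping genes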
Settings: mRNA level, 48 h; actives raise or lower the signal
Procedure: LTEA_HepaRG is a cell based, multiplexed-readout assay that uses HepaRG, a human liver cell line, with measurements taken at 48 hours after chemical dosing on a 96-well plate.LTEA_HepaRG_NFKB1 is one of 102 assay component(s) measured in the LTEA HepaRG cell culture assay. It is a marker of Cell proliferation, survival, death.Data from the assay component LTEA_HepaRG_NFKB1 was analyzed into 1 endpoint. This assay endpoint, LTEA_HepaRG_NFKB1, was analyzed with bidirectional fitting relative to DMSO as the negative control and baseline of activity. Using a type of inducible reporter, measures of mRNA induction for gain or loss-of-signal activity can be used to understand regulation of transcription factor activity. To generalize the intended target to other relatable targets, this assay endpoint is annotated to the dna binding intended target family, where the subfamily is NF-kappa B.
A total of 1060 chemcials from the ToxCast library were tested in eight-point concentration-response experiments. Cell culture and cytotoxicity assays were conducted at Thermo Fisher Scientific's Custom Services facility (Madison, WI). A single lot of human HepaRG cells (Thermo Fisher Scientific, Frederick, MD) was used for the cell culture experiments. 96-well format collagen type I coated plates of human HepaRG cells were prepared using established methods. Briefly, cryopreserved HepaRG cells were thawed, plated at a density of approximately 100,000 cells/well in HepaRG Thaw, Plate, and General Purpose media (HPRG770, Thermo Fisher Scientific), and incubated for 48 hours. 0.5% DMSO was selected as vehicle control to balance the requisite need of DMSO in HepaRG cultures to maintain differentiation (for example, baseline metabolism, proportions of hepatocytes vs. cholangiocytes), while enabling further hepatic receptor pathway activation (for example, PXR and CAR) in response to chemical exposure. 48 hours after plating, the culture medium was replaced with HepaRG Serum-Free Incudtion Media. Cells were exposed to each test chemical in duplicate and maintained in CO2 incubators for another 48 hours. Chemical plates were thawed to room temperature and 200x concentrations of treatment groups were prepared. 8-point conentration-reponse curves were made with the highest exposure at 100 uM, followed by half-log dilutions, all in 0.5% DMSO. Each test plate contained variouse controls, induction positive controls (1mM phenobarbital), cytotoxicity positive controls ([…] aflatoxin B1), vehicle controls (0.5% DMSO), and total lysis controls (0.5% DMSO). Cell morphology images were taken using an Essen IncuCyte FLR automated microscope, with six 96-well plates imaged in about 24 minutes. Images were captured and exported and JPEG files. Spent culture media was transfered to black-well plates for the LDH assay, and remaining media was sorted at -80 C for later use. Cells were treated with RLT buffer and frozen until shipped for gene expression analysis. Total RNA was isolated from the cell suspension in 75 uL of Buffer RLT (Qiagen, Germantown, MD 20874) by Quintiles/Expression Analysis (Durham, NC) using a custom isolation procedure. Total RNA from each plate well was transferred to a preamplification plate. Fluidigm's 96.96 Dynamic ArrayTM (Fluidigm, Amsterdam, the Netherlands) technology was used for gene expression analyses by quantitative reverse transcription polymerase chain reaction (qRT-PCR, performed by Quintiles/Expression Analysis, Durham, NC)89. Standard TaqManTM Assays (Applied Biosystems/ThermoFisher Scientific, Foster City, CA) were used to assess the expression of 93 genes selected based on their selectivity and sensitivity to important hepatic receptors known to be modulated by environmental chemicals; importance in human hepatocyte functionality; and hepatotoxicity. […]

Chain of Nuclear factor NF-kappa-B p105 subunit (Homo sapiens) (P19838 whole entry, looked up): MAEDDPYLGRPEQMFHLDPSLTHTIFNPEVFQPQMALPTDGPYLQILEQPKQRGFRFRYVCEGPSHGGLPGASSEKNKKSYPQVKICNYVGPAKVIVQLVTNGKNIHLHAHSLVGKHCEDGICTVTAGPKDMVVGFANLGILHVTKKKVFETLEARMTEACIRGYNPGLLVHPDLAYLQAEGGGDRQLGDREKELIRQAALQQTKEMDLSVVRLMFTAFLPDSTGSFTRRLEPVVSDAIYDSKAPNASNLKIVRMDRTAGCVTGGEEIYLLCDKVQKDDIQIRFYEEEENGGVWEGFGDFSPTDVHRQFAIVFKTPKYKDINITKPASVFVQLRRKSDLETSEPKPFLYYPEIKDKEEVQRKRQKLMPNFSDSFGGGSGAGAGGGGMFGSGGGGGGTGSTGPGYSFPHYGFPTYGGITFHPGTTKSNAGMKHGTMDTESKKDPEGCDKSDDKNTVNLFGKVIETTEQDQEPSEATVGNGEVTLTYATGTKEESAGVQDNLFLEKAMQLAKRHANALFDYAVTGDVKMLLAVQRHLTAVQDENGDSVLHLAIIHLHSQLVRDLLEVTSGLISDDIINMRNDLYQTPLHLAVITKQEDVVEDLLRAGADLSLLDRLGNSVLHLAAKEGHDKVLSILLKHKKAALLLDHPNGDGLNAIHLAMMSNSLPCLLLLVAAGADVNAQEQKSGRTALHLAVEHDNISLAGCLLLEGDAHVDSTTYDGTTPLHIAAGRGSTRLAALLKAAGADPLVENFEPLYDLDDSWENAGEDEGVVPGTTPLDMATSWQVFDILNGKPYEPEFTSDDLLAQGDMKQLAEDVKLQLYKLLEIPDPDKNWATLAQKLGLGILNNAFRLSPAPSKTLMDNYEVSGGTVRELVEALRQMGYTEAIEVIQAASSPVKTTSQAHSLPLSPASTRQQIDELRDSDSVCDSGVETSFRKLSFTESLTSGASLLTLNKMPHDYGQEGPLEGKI

AC50, active:
O=C(O)c1cccc(N(Cc2cccnc2)c2ccc(OC(F)F)c(OC(F)F)c2)c1 0.576 µM, COc1cccc(-c2ccc(/C=C\CN3CCCCCC3)cc2Cl)c1 45.2 µM, O=C(CCCCCCCCc1cccnc1)N1CCC(C=C(c2ccccc2)c2ccccc2)CC1 31.4 µM, CCc1cc(SCc2sc(-c3ccc(C(F)(F)F)cc3)nc2CN2CCN(c3ccc(OC)cc3)CC2)ccc1OCC(=O)O 91 µM, O=C(OC[C@H]1O[C@@H](OC(=O)c2cc(O)c(O)c(OC(=O)c3cc(O)c(O)c(O)c3)c2)[C@H](OC(=O)c2cc(O)c(O)c(OC(=O)c3cc(O)c(O)c(O)c3)c2)[C@@H](OC(=O)c2cc(O)c(O)c(OC(=O)c3cc(O)c(O)c(O)c3)c2)[C@@H]1OC(=O)c1cc(O)c(O)c(OC(=O)c2cc(O)c(O)c(O)c2)c1)c1cc(O)c(O)c(OC(=O)c2cc(O)c(O)c(O)c2)c1 8.67 µM

outcome, inactive:
CC(C)=CCC/C(C)=C\CO, CC(C)CCO, Cn1cnc([N+](=O)[O-])c1Sc1ncnc2nc[nH]c12, CC(C)=CCCC(C)CCO (stereo not given), CCNc1ccccc1, Nc1ccc(Nc2ccccc2)cc1, CNS(=O)(=O)c1cc(C(=O)N2CCC(CCN3C4CCC3CC(n3c(C)nc5ccccc53)C4)(c3cccc(F)c3)CC2)c(Cl)cc1F (stereo not given), C=CC(=C)CCC=C(C)C, O=c1[nH]c2ccc(S(=O)CCN3CCC(Cc4ccc(F)cc4)CC3)cc2o1 (stereo not given), O=C(O)c1cc(N=Nc2ccc(S(=O)(=O)Nc3ccccn3)cc2)ccc1O, Fc1ccccc1[C@@H](F)COC1CCC(Nc2ncnc3[nH]ncc23)CC1 (stereo not given in full), O=c1n(CC2CO2)c(=O)n(CC2CO2)c(=O)n1CC1CO1 (stereo not given), CN(C)c1ccc(Cc2ccc(N(C)C)cc2)cc1, COc1ccc(-n2nc(C(F)F)cc2-c2ccc(S(C)=O)cc2)cc1 (stereo not given), CCn1nc(Cc2ccccc2)cc1C1CCN(C[C@H]2C[C@H](N(C)[C@@H](C(=O)O)C(C)C)C[C@@H]2c2cccc(F)c2)CC1, CCCCCCCCCCCCCCCO, C1=CCCC=CCCC=CCC1, CCOC(=O)CC(CC(=O)OCC)(OC(C)=O)C(=O)OCC, COCCOc1cc2cc(C(=O)NC3CCN(C(C)C)CC3)n(CC(=O)Nc3ccc(Cl)cn3)c2cn1, C1N2CN3CN1CN(C2)C3, On1ccccc1=S, Nc1nc2ncc(CNc3ccc(C(=O)N[C@@H](CCC(=O)O)C(=O)O)cc3)nc2c(=O)[nH]1, CNCc1ccc(NC(=O)c2c[nH]c3c2C(=O)CCC3)cc1, Cc1c(-c2cccnc2)c2ccccc2n1CCCCC(=O)O, Cc1ccc(O)cc1, O=C1CCC(N2C(=O)c3ccccc3C2=O)C(=O)N1 (stereo not given), Nc1cccc(N)c1, CCN(C(=O)c1cc(C)cc(OC[C@H](C)Nc2ccncc2)c1)C(C)C, C=CCCCCCCCCC(=O)O, COc1ccc(/C=C/S(=O)(=O)NC(=O)c2ccc(C)cc2Cl)cc1, CC(C)=CCC/C(C)=C/CO, NC(=O)NO, CCOC(=O)COc1ccc2c(c1)CC(NCC(O)c1cccc(Cl)c1)CC2 (stereo not given), O=C(O)c1cccc(Oc2ccccc2)c1, CC[C@H]1OC(=O)[C@H](C)[C@@H](O[C@H]2C[C@@](C)(OC)[C@@H](O)[C@H](C)O2)[C@H](C)[C@@H](O[C@@H]2O[C@H](C)C[C@H](N(C)C)[C@H]2O)[C@](C)(O)C[C@@H](C)C(=O)[C@H](C)[C@@H](O)[C@]1(C)O
